Rows were chosen to be rich in hits. Some 7.6% of all compounds tested hit in one or more screens of this group.
ELG1 repair inh = inhibitors of ELG1-dependent DNA repair in HEK293T cells. HEK293T ELG1-luciferase reporter, luminescence, 16 h; DNA damage induced by 5-fluorouridine. Potency, µM (highest dose often 46.1 µM), hits mostly inhibitors. 2.3% of 330,000 active. AID 504467; note: nearly all actives have a fitted effect of over 55% in size
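Cells (2,000 per well) received 5-fluorouridine plus test compound or DMSO and were incubated 16 hr at 37 °C, 5% CO2. Luciferase activity was read by luminescence 30 min after ONE-Glo addition; signal suppression marked inhibition of damage-induced ELG1 function.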
Giardia kill = kills Giardia lamblia; Giardia lamblia trophozoite viability; activity change, % at 7.66 µM, hits read low; 0.15% of 340,000 active; AID 540267; in the data active = activity change below about -80%; inconclusive = between about -30% and that limit;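 note: parasites exposed to compound for two days anaerobically before the ATP read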
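Viability, read as ATP luminescence: trophozoites at 100 cells/well, compound added, 48 hrs anaerobic at 37 deg C, then 15-30 min room-temperature development before reading.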
BRCA1 expr up = activators of BRCA1 expression; MCF7-BRCA1-FFLuc reporter, luminescence, 48 h; response scale: scaled: vehicle 0%, 10 µM genistein 100%; AID 624202; Potency, µM (top dose mostly 46.1 µM), most hits filed as activators; 1.1% of 380,000 active; note: nearly all actives have a fitted effect of over 80% in size
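48 h compound treatment of MCF7-BRCA1-FFLuc cells (phenol-red free MEM, 37 °C), then 15 min with luciferase substrate and luminescence imaging.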
VP16 counter = counter-screen for ROR gamma inhibitors: Gal4-VP16 reporter; AID 2546; Drosophila S2 Gal4-VP16 UAS-luciferase, luminescence, 20 h; 3.5% of 310,000 active; Potency, µM (highest dose often 53.6 µM), most hits filed as inhibitors;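 note: Gal4-VP16 expression switched on by copper sulfate through the metallothionein promoter; nearly all actives have a fitted effect of over 50% in size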
p53 reactivation = mutant p53 re-activation in reporter cells; Potency, µM (titrated, usually from 92.2 µM), actives largely listed as activators; H1299 p53-A138V BP100-luciferase reporter, luminescence, 24 h; AID 504706; 0.063% of 320,000 active; note: nearly all actives have a fitted effect of over 45% in size
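p53-null H1299 cells stably carrying temperature-sensitive p53-A138V and a BP100-luciferase reporter were pinned with compounds (4-point, 1:5 series) and held 24 hrs at 37 deg C. Luminescence was read 10 min after detection reagent.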
RORgamma inh = inhibitors of mouse ROR gamma transcriptional activity. P51450. Drosophila S2 Gal4-RORgamma UAS-luciferase reporter, 20 h. 5.4% of 310,000 active. Potency, µM (series often up to 53.6 µM), usual class: inhibitors; note: nearly all actives have a fitted effect of over 60% in size
Target sequence (P51450 whole entry, looked up, the tested form may be a part): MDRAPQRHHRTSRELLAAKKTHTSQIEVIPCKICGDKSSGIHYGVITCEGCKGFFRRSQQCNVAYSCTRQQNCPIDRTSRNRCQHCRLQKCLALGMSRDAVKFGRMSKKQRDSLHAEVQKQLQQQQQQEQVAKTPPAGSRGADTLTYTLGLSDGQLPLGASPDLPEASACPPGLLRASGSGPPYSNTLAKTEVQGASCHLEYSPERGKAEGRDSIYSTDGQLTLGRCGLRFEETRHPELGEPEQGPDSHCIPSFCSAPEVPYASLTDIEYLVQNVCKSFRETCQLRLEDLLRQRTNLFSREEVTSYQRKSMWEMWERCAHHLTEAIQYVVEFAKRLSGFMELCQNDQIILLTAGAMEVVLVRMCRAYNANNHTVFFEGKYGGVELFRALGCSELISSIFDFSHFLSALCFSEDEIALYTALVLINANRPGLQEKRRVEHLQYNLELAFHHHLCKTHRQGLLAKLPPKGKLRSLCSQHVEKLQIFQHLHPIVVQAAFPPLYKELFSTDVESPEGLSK
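Drosophila S2 cells stably expressing Gal4-DBD/mouse RORγ fusion under metallothionein promoter plus UAS-luciferase; compound 1 h, then 700 uM CuSO4 induction for 20 h at ambient temperature; inhibition read as reduced luminescence.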
Large screens that a line does not name were inactive. Unless noted, calls come from the whole dose curve; as a rule, active = well fitted curve in the direction sought with a large enough effect; inconclusive = small, poorly fitted or top-dose-only effect, or another doubt; inactive = no such curve, though single readings can be large; an effect the other way counts as inactive or inconclusive.

CN(C)c1ccc(C(=O)Nc2nc3c(s2)CCCC3)cc1	ELG1 repair inh inconclusive, VP16 counter 11µM, p53 reactivation inconclusive, RORgamma inh 5.6µM
N/C(=C\C(=O)c1cc(Cl)ccc1O)C(Cl)(Cl)Cl	ELG1 repair inh inconclusive, VP16 counter inconclusive, RORgamma inh 4µM
COc1cccc(NS(=O)(=O)c2c(C)nc3sccn3c2=O)c1	none (no result: p53 reactivation)
CCc1nnc(NC(=O)c2ccc(S(=O)(=O)N(CC(C)C)CC(C)C)cc2)o1	ELG1 repair inh inconclusive, VP16 counter 0.35µM, RORgamma inh 0.32µM
Cc1cccc(/C(N)=N/OC(=O)c2ccoc2C)c1	ELG1 repair inh inconclusive, VP16 counter inconclusive, p53 reactivation inconclusive, RORgamma inh inconclusive
O=C(NC(=S)Nc1ccc2c(c1)OCCO2)c1ccc(F)cc1Cl	ELG1 repair inh inconclusive, Giardia kill inconclusive, BRCA1 expr up inconclusive, VP16 counter inconclusive, p53 reactivation inconclusive, RORgamma inh 11.2µM
Cc1ccccc1NC(=S)NC(=O)c1cc(-c2ccccc2)nc2ccccc12	VP16 counter 4µM, RORgamma inh 1.8µM
CCc1nc2ccc(C(=O)Nc3ccc4c(c3)OCC(=O)N4)cn2c1N(C)C(=O)Cc1ccccc1	none (no result: ELG1 repair inh, Giardia kill, VP16 counter, p53 reactivation, RORgamma inh)
CC(=O)NC(=S)NNC(=O)C(c1ccccc1)c1ccccc1	ELG1 repair inh inconclusive, RORgamma inh 6.3µM
COc1ccc(-c2nc(CN3CCN(Cc4cccc(Cl)c4)CC3)c(C)o2)cc1	ELG1 repair inh inconclusive, VP16 counter inconclusive, RORgamma inh 11.2µM (no result: p53 reactivation)
O=C(CCc1ccc(O)cc1)NN=Cc1ccc2c(c1)OCO2	none (no result: ELG1 repair inh, Giardia kill, VP16 counter, p53 reactivation, RORgamma inh)
COc1ccc(N(CC(=O)NCc2ccc3c(c2)OCO3)S(C)(=O)=O)cc1OC	none
CC(C)(C)c1cc(Br)c(O)c(N=Nc2ccc(S(=O)(=O)N3CCOCC3)cc2)c1	ELG1 repair inh inconclusive, VP16 counter inconclusive, RORgamma inh 6.3µM
Cc1ccc(C)c(N(C(=O)c2csnn2)C(C(=O)NC2CCCCC2)c2ccncc2)c1 (centres undefined)	none
CCCCN(CC)S(=O)(=O)c1ccc(C(=O)N(CCCN(C)C)c2nc3cc(C)cc(C)c3s2)cc1	VP16 counter inconclusive, RORgamma inh 11.2µM
O=C(c1ccco1)N1CCN(c2ncnc3c2[nH]c2ccccc23)CC1	ELG1 repair inh inconclusive, p53 reactivation inconclusive, RORgamma inh inconclusive (no result: Giardia kill, BRCA1 expr up)
CSc1ccc(C2N=C(c3ccccc3)NO2)cc1 (centres undefined)	ELG1 repair inh inconclusive, BRCA1 expr up inconclusive, p53 reactivation inconclusive
COc1ccc(OCCn2cc(C=O)c3ccccc32)cc1	ELG1 repair inh inconclusive, p53 reactivation inconclusive, RORgamma inh inconclusive
CC(C)OC(=O)COc1ccc(-c2ccccc2)cc1	none
Cc1ccccc1Cn1c(C(C)O)nc2ccccc21 (centres undefined)	none
Cn1c(SCC(=O)NC2CCS(=O)(=O)C2)nc2ccccc21 (centres undefined)	none (no result: VP16 counter, RORgamma inh)
COc1ccc(S(=O)(=O)N2CCC(CN3C(=O)c4cccc5cccc(c45)C3=O)CC2)cc1	ELG1 repair inh 10µM
COc1ccc(N2CCN(CC(O)c3c[nH]c4ccc(OC)cc34)CC2C)cc1 (centres undefined)	ELG1 repair inh 23.1µM, VP16 counter inconclusive
CCN(CC)CCNC(=O)c1ccc(NC(=O)c2ccc(COc3ccccc3)cc2)cc1	ELG1 repair inh inconclusive
Cc1ccccc1OCC(=O)NNC(=O)c1ccc2c(=O)n3c(nc2c1)CCC3	none (no result: VP16 counter, RORgamma inh)
COc1ccc(NS(=O)(=O)c2cccc(C(=O)N/N=C/c3cccs3)c2)cc1	none
Cc1ccc(O)c2ncccc12	VP16 counter 8.9µM, RORgamma inh 5µM (no result: ELG1 repair inh, Giardia kill, BRCA1 expr up, p53 reactivation)
COc1cc(C)nc(N2CCCC(C(=O)NC3CCC(C)CC3)C2)n1 (centres undefined)	ELG1 repair inh inconclusive, BRCA1 expr up 3.55µM, p53 reactivation inconclusive
N#CC(c1ccccc1O)N1N=C(c2ccccc2)CC1c1ccccc1 (centres undefined)	ELG1 repair inh inconclusive, VP16 counter inconclusive, p53 reactivation inconclusive, RORgamma inh inconclusive
Cc1cc(C(=O)N/N=C/C=C/c2ccccc2[N+](=O)[O-])c(C)o1	ELG1 repair inh inconclusive, VP16 counter inconclusive, RORgamma inh inconclusive
COc1ccc(S(=O)(=O)N2CCCCC2)cc1NC(=S)Nc1cccc(Cl)c1C	VP16 counter inconclusive, RORgamma inh 11µM
C/C(=C\C(=O)c1ccc(Br)cc1)NNC(=O)c1ccc(O)cc1	ELG1 repair inh inconclusive, VP16 counter 4.47µM, RORgamma inh 5.01µM
